IDE exosite inh – displaces the probe from the exo-site of human IDE; P14735; purified IDE, FL-6b probe fluorescence polarization; hits give low values; z-score at 20 µM; 6.3% of 17,000 active;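 active = z-score of -3 or lower, meaning strong loss of probe binding signal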;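 note: His-tagged human IDE residues 42-1019 made in E. coli with 30 nM FL-6b probe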
Numbers without * were called inactive; ! = not confirmed by another sample. This excerpt belongs to a sample that is enriched for hits.

SMILES	IDE exosite inh
CO[C@@H]1CC[C@H]2CCOc3ccc(C#N)cc3C(=O)N(C)C[C@H](c3ccccc3)CC(=O)N(C)C[C@@H]1O2	0.284
O=C(NC[C@@H]1[C@@H](c2ccccc2)[C@@H](CO)N1CC1CCCC1)c1cccnc1	1.74
CN(C)CC(=O)N1[C@H](C#N)[C@@H](c2ccc(C#CC3CCCCC3)cc2)[C@H]1CO	0.0838
CCCC#Cc1ccc2c(c1)O[C@H](CN(C)Cc1ccccn1)[C@@H](C)CN([C@@H](C)CO)S2(=O)=O	-0.153
COCC(=O)Nc1ccc2c(c1)C(=O)N(C)[C@@H]1CC[C@H](CC(=O)NCCCN(C)C)O[C@H]1CO2	-3.32*
O=C(C1CCCCC1)N1C[C@@H]2N[C@H](C1)C2c1ccc(-c2ccccc2F)cc1 (stereo partly drawn)	0.623
CC(C)[C@@H]1C(=O)N[C@@H](c2ccc(F)cc2)CC=CC[C@@H](C)Oc2ccccc2C(=O)N1C (mixture of isomers)	1.56
COc1ccc(S(=O)(=O)N2CCCCN3[C@@H](CO)[C@@H](c4ccc(-c5cccnc5)cc4)[C@@H]3C2)cc1	-2.51
Cc1ccccc1-c1ccc([C@H]2[C@H](CO)N3CCCCN(S(=O)(=O)c4ccc(F)cc4)C[C@@H]23)cc1	0.0707
COc1ccccc1C#Cc1ccc([C@@H]2[C@H]3CN(S(C)(=O)=O)CCCCN3[C@H]2CO)cc1	-11.9*
O=C1CN(S(=O)(=O)c2cccc(F)c2)C[C@H]2[C@@H](c3ccc(C4=CCCC4)cc3)[C@@H](CO)N12	0.0892
O=C(NC1CCCC1)N1CC(=O)N2[C@H](C1)[C@@H](c1ccc(/C=C/c3ccccc3)cc1)[C@@H]2CO	0.841
CCN(C[C@@H]1[C@@H](c2ccccc2)[C@@H](CO)N1C(=O)COC)S(C)(=O)=O	-2.12
C[C@H]1CN([C@@H](C)CO)C(=O)c2cc(NS(=O)(=O)c3cn(C)cn3)ccc2O[C@H]1CN(C)S(=O)(=O)c1ccc(F)cc1	-0.311
CC(C)C#Cc1ccc([C@H]2[C@H](CO)N3C(=O)CN(C(=O)c4ccccn4)C[C@@H]23)cc1	1.35
Cc1ccccc1-c1ccc([C@@H]2[C@@H](CO)N3CCCCN(C(=O)Nc4cccc(F)c4)C[C@@H]23)cc1	-1.53
CN1C(=O)c2cc(NC(=O)Nc3ccccc3Cl)ccc2OC[C@@H]2O[C@@H](CC(=O)NCCCN3CCOCC3)CC[C@H]21	-1.04
OC[C@H]1[C@H](c2ccc(C#Cc3ccccc3)cc2)[C@H]2CN(Cc3cncnc3)CCCCN21	-7.77*
CCC(=O)NC[C@H]1[C@@H](c2ccc(C3=CCCC3)cc2)[C@@H](CO)N1C(=O)CN(C)C	0.208
N#C[C@H]1[C@@H](c2ccc(/C=C/c3ccccc3)cc2)[C@@H](CO)N1C(=O)Cc1ccccn1	-3.72*
O=C(c1ccncc1)N1CC(=O)N2[C@H](CO)[C@@H](c3ccc(-c4ccccc4F)cc3)[C@@H]2C1	-1.9
C/C=C/c1ccc([C@@H]2[C@@H](C#N)N(c3nc(CC)cs3)[C@H]2CO)cc1	1.51
CCCNC(=O)N1CC(=O)N2[C@@H](CO)[C@H](c3ccc(C#Cc4cccc(F)c4)cc3)[C@@H]2C1	-9.19*
Cc1cccc(-c2ccc([C@H]3[C@H](CO)N4C(=O)CN(C(=O)Cc5ccccn5)C[C@@H]34)cc2)c1	-6.93*
C[C@H]1CN([C@@H](C)CO)C(=O)c2c(c3ccccc3n2C)-c2ccccc2CO[C@H]1CN(C)S(=O)(=O)c1ccc([N+](=O)[O-])cc1	-1.21
SMILES	IDE exosite inh
COc1cccc(-c2ccc(C3[C@H]4CNC[C@@H]3N4C(=O)Nc3ccccc3Cl)cc2)c1 (stereo partly drawn)	-1.83
CO[C@H]1CN(C)C(=O)c2ccc(NC(C)=O)cc2OC[C@H](C)N(C(=O)c2cnccn2)C[C@@H]1C	0.901
COc1ccc(-c2ccc([C@H]3[C@H](CO)N4C(=O)CN(C(=O)C5CCC5)C[C@@H]34)cc2)cc1	1.66
COc1ccccc1-c1ccccc1[C@@H]1[C@@H](CO)N(C(=O)CN(C)C)[C@H]1C#N	0.121
Cc1ccccc1-c1ccc([C@H]2[C@H]3CN(C(=O)c4ccccc4)CC(=O)N3[C@H]2CO)cc1	0.767
CC(=O)N1CCCCN2[C@@H](CO)[C@H](c3ccc(-c4ccccc4)cc3)[C@@H]2C1	-0.865
COc1cccc(C#Cc2ccc([C@H]3[C@@H](C#N)N[C@@H]3CO)cc2)c1	-0.55
COCC(=O)Nc1ccc2c(c1)C(=O)N(C)[C@@H]1CC[C@@H](CC(=O)NCCCN(C)C)O[C@H]1CO2	0.712
COc1ccc(S(=O)(=O)N(C)C[C@@H]2Oc3c(cccc3N(C)C)C(=O)N([C@@H](C)CO)C[C@H]2C)cc1	0.191
COc1ccc(-c2ccc([C@@H]3[C@@H](CO)N4CCCCN(CC5CCOCC5)C[C@H]34)cc2)cc1	3.83
O=C(CN1CCOCC1)N1CC(=O)N2[C@H](CO)[C@@H](c3ccc(/C=C/c4ccccc4)cc3)[C@H]2C1	-5.99*
COc1ccc(-c2ccc([C@H]3[C@H]4CN(C(=O)C5CCC5)CC(=O)N4[C@H]3CO)cc2)cc1	-0.161
O=C(Cc1ccccc1)N1CC(=O)N2[C@H](CO)[C@@H](c3ccc(C#CCc4ccccc4)cc3)[C@@H]2C1	3.16
O=C(c1ccncc1)N1C[C@@H]2N[C@H](C1)C2c1ccc(-c2ccncc2)cc1 (stereo partly drawn)	3.17
COc1ccc(NC(=O)N2CCCCN3[C@@H](CO)[C@H](c4ccc(C#Cc5ccccn5)cc4)[C@@H]3C2)cc1	1.92
COc1ccccc1-c1ccc(C2[C@@H]3CN(Cc4nccs4)C[C@H]2N3)cc1 (stereo partly drawn)	-0.0593
CCCNC(=O)N1CC(=O)N2[C@H](CO)[C@@H](c3ccc(C#Cc4cccc(OC)c4)cc3)[C@H]2C1	0.0101
C[C@H]1CN([C@@H](C)CO)C(=O)c2c(c3ccccc3n2C)-c2ccccc2CO[C@H]1CN(C)C(=O)Nc1ccc2c(c1)OCO2	-0.00792
COCC(=O)N1CCCCN2[C@H](CO)[C@H](c3ccc(C#Cc4ccc(OC)cc4)cc3)[C@@H]2C1	-8.49*
Cc1cccc(-c2ccc(C3[C@@H]4CN(C(=O)c5ccncc5)C[C@H]3N4)cc2)c1 (stereo partly drawn)	-2.86
CCCNC(=O)N1CC(=O)N2[C@H](CO)[C@H](c3ccc(C#Cc4cccc(F)c4)cc3)[C@H]2C1	0.546
CO[C@H](CN(C)C(=O)C1CCOCC1)[C@@H](C)CN([C@@H](C)CO)S(=O)(=O)c1ccccc1	0.314
CC(=O)N(C)C[C@H]1[C@@H](c2ccc(-c3ccccc3)cc2)[C@@H](CO)N1C(=O)C1CC1	0.811
N#C[C@@H]1[C@H](c2ccc(C#Cc3ccccc3F)cc2)[C@H](CO)N1C(=O)C1CCOCC1	-6.41*
COCC(=O)NC[C@H]1N[C@H](CO)[C@@H]1c1ccc(C2=CCCCC2)cc1	3.26
SMILES	IDE exosite inh
COc1ccc(-c2ccc([C@H]3[C@H](CO)N4C(=O)CN(Cc5ccc(C)cc5)C[C@@H]34)cc2)cc1	1.01
Cc1cccc(-c2ccc([C@H]3[C@@H](CO)N4CCCCN(C(=O)c5ccc6c(c5)OCO6)C[C@H]34)cc2)c1	-8.11*
COc1cccc(-c2ccc3c(c2)[C@H]2[C@H](CCN2S(=O)(=O)c2cn(C)cn2)[C@@H](CO)N3)c1	1.86
Cc1noc(C)c1S(=O)(=O)Nc1ccc2c(c1)CC(=O)N([C@H](C)CO)C[C@H](C)[C@H](CN(C)Cc1ccc(Oc3ccccc3)cc1)O2	0.0793
Cc1ccccc1S(=O)(=O)N1CCCCN2[C@H](CO)[C@H](c3ccc(C#CCN(C)C)cc3)[C@H]2C1	-1.29
O=C(c1cnccn1)N1CC(=O)N2[C@H](CO)[C@@H](c3ccc(-c4ccc(F)cc4)cc3)[C@H]2C1	0.961

Screening data (PubChem)
